The structures appear in SMILES notation. Calls of active or inactive are those of the source. How the source made its calls: active means hit-call score of the fitted dose curve at least 0.9, where 1 is the maximum; inactive means score below 0.9.

Read-out in test [1]: Interleukin 2 (IL2), IL2 (gene 3558)
Briefly: BSK_BT_xIL2: BioMAP Diversity Plus: BT Assay for Interleukin 2 (IL2) Biomarker Activity (AID 2284245). Particulars: primary human B cells with PBMC. In short, it runs like this: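 B cell + PBMC co-culture (human primary), compound added, 24 h incubation; secreted IL-2 measured multiplexed on Luminex xMAP; gain-of-signal fit vs DMSO.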

Read-out in test [2]: Basic fibroblast growth factor (bFGF), FGF2 (gene 2247)
Briefly: BSK_MyoF_bFGF: BioMAP Diversity Plus: MyoF Assay for Basic fibroblast growth factor (bFGF) Biomarker Activity (AID 2284246). Particulars: primary human lung fibroblasts. In short, it runs like this: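 ELISA-measured bFGF level serves as the read-out, taken 24 h after chemical dosing of human lung fibroblasts. Values represent signal gain over the DMSO negative control.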

Read-out in test [3]: Collagen IV, COL4A1 (gene 1282)
Briefly: BSK_MyoF_CollagenIV: BioMAP Diversity Plus: MyoF Assay for Collagen IV Biomarker Activity (AID 2284247). The following applies: primary human lung fibroblasts. In short, it runs like this:
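Steps: dose human lung fibroblasts; culture 24 h; quantify Collagen IV by ELISA; fit increase versus DMSO control. Parallel SRB total-protein staining (0.1% SRB after 10% TCA fixation, 560 nm) tracks overt cytotoxicity.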

Read-out in test [4]: Monokine induced gamma interferon (MIG), CXCL9 (gene 4283)
Briefly: BSK_KF3CT_MIG: BioMAP Diversity Plus: KF3CT Assay for Monokine induced gamma interferon (MIG) Biomarker Activity (AID 2284248). Particulars: primary human keratinocytes with fibroblasts. The procedure, abridged:
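Human keratinocyte–foreskin fibroblast co-culture; MIG measured by ELISA 24 h after chemical dosing, fitted upward versus DMSO. Cytotoxicity was assessed in parallel cultures by SRB total-protein staining read at 560 nm.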

Read-out in test [5]: Vascular cell adhesion molecule 1 (VCAM1), VCAM1 (gene 7412)
Briefly: BSK_BF4T_VCAM1: BioMAP Diversity Plus: BF4T Assay for Vascular cell adhesion molecule 1 (VCAM1) Biomarker Activity (AID 2284249). The following applies: primary human bronchial epithelial cells with fibroblasts. In short, it runs like this:
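Human bronchial epithelial cell and dermal fibroblast co-culture exposed 24 h. VCAM-1 measured by ELISA; parallel SRB total-protein staining for cytotoxicity. Fitted in positive direction relative to DMSO.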

Read-out in test [6]: Collagen I, COL1A1 (gene 1277)
Briefly: BSK_hDFCGF_CollagenI: BioMAP Diversity Plus: hDFCGF Assay for Collagen I Biomarker Activity (AID 2284250). The following applies: primary human foreskin fibroblasts. In short, it runs like this: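 Human skin primary fibroblasts dosed with test chemical, harvested at 24 h, Collagen I quantified by ELISA; parallel SRB staining (0.1% SRB after 10% TCA fixation, 560 nm) tracked cytotoxicity.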

Read-out in test [7]: Interferon-inducible T-cell alpha chemoattractant (ITAC), CXCL11 (gene 6373)
Briefly: BSK_hDFCGF_ITAC: BioMAP Diversity Plus: hDFCGF Assay for Interferon-inducible T-cell alpha chemoattractant (ITAC) Biomarker Activity (AID 2284251). The following applies: primary human foreskin fibroblasts. In short, it runs like this:
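ELISA readout of I-TAC after 24 h chemical exposure; human dermal foreskin fibroblast primary cells. Positive-direction fitting vs DMSO baseline. Parallel SRB total-protein staining (0.1% SRB after 10% TCA fixation, 560 nm) flags cytotoxicity.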

Read-out in test [8]: Plasminogen activator inhibitor-1 (PAI1), SERPINE1 (gene 5054)
Briefly: BSK_KF3CT_PAI1: BioMAP Diversity Plus: KF3CT Assay for Plasminogen activator inhibitor-1 (PAI1) Biomarker Activity (AID 2284252). Particulars: primary human keratinocytes with fibroblasts. The procedure, abridged:
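ELISA read-out of PAI-1 taken 24 h after chemical treatment of a human skin primary co-culture of keratinocytes and foreskin fibroblasts. Increases over DMSO-treated wells defined activity.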

Read-out in test [9]: Interleukin-8 (IL8), CXCL8 (gene 3576)
Briefly: BSK_KF3CT_IL8: BioMAP Diversity Plus: KF3CT Assay for Interleukin-8 (IL8) Biomarker Activity (AID 2284254). Particulars: primary human keratinocytes with fibroblasts. The procedure, abridged:
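Human keratinocyte/foreskin fibroblast co-culture dosed 24 h; IL-8 measured by ELISA relative to DMSO. Parallel cultures stained with SRB for total protein to flag cytotoxicity.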

Read-out in test [10]: Macrophage Inflammatory Protein-1 Alpha (MIP1a), CCL3 (gene 6348)
Briefly: BSK_IMphg_MIP1a: BioMAP Diversity Plus: IMphg Assay for Macrophage Inflammatory Protein-1 Alpha (MIP1a) Biomarker Activity (AID 2284255). Particulars: primary human endothelial cells with macrophages. The procedure, abridged: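 Co-culture of human venular endothelial cells and macrophages exposed to compounds for 24 h; MIP-1a measured by ELISA relative to DMSO. Cytotoxicity assessed in parallel cultures by sulforhodamine B total-protein staining at 560 nm.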

Read-out in test [11]: Plasminogen activator inhibitor-1 (PAI1), SERPINE1 (gene 5054)
Briefly: BSK_MyoF_PAI1: BioMAP Diversity Plus: MyoF Assay for Plasminogen activator inhibitor-1 (PAI1) Biomarker Activity (AID 2284256).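 On outcome: PAI-1 read 24 h after compound addition.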 The following applies: primary human lung fibroblasts. The procedure, abridged: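 Primary human lung fibroblasts treated with chemical for 24 h; PAI-1 levels quantified by ELISA relative to DMSO. Cytotoxicity was assessed in parallel cultures by SRB total-protein staining (0.1% SRB after 10% TCA fixation, 560 nm).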

Read-out in the next test: CD69, CD69 (gene 969)
Briefly: BSK_IMphg_CD69: BioMAP Diversity Plus: IMphg Assay for CD69 Biomarker Activity (AID 2284257). Particulars: primary human endothelial cells with macrophages. The procedure, abridged:
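Human venular endothelial cells co-cultured with macrophages; CD69 quantified by ELISA 24 h after compound addition. Activity fitted in the positive direction relative to DMSO baseline; cytotoxicity tracked in parallel cultures via SRB total-protein staining.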

Read-out in test [12]: Eotaxin 3, CCL26 (gene 10344)
Briefly: BSK_BF4T_Eotaxin3: BioMAP Diversity Plus: BF4T Assay for Eotaxin 3 Biomarker Activity (AID 2284258). The following applies: primary human bronchial epithelial cells with fibroblasts. In short, it runs like this: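 Co-culture of human bronchial epithelial cells and dermal fibroblasts, exposed to chemicals for 24 h versus DMSO. Eotaxin-3 quantified by ELISA; cytotoxicity checked in parallel cultures by sulforhodamine B total-protein staining.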

Read-out in test [13]: Monocyte Chemoattractant Protein-1 (MCP1), CCL2 (gene 6347)
Briefly: BSK_BF4T_MCP1: BioMAP Diversity Plus: BF4T Assay for Monocyte Chemoattractant Protein-1 (MCP1) Biomarker Activity (AID 2284259). The following applies: primary human bronchial epithelial cells with fibroblasts. In short, it runs like this: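 Co-culture of bronchial epithelial cells and dermal fibroblasts dosed with chemical; MCP-1 measured by ELISA 24 h later. Activity fitted in positive direction versus DMSO; cytotoxicity checked by SRB staining in parallel cultures.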

Read-out in test [14]: Interleukin-8 (IL8), CXCL8 (gene 3576)
Briefly: BSK_MyoF_IL8: BioMAP Diversity Plus: MyoF Assay for Interleukin-8 (IL8) Biomarker Activity (AID 2284261). Particulars: primary human lung fibroblasts. In short, it runs like this:
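Human lung fibroblast (MyoF system) cultures dosed for 24 h, then IL-8 measured by ELISA. Response taken relative to DMSO; parallel SRB total-protein staining for cytotoxicity.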

Read-out in a further test: CD90, THY1 (gene 7070)
Briefly: BSK_BF4T_CD90: BioMAP Diversity Plus: BF4T Assay for CD90 Biomarker Activity (AID 2284262). Particulars: primary human bronchial epithelial cells with fibroblasts. The procedure, abridged: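 Co-culture of human bronchial epithelial cells and dermal fibroblasts, 24 h compound exposure. Cell-surface CD90 measured by ELISA relative to DMSO; parallel SRB total-protein staining for cytotoxicity.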

Read-out in another test: Decorin, DCN (gene 1634)
Briefly: BSK_MyoF_Decorin: BioMAP Diversity Plus: MyoF Assay for Decorin Biomarker Activity (AID 2284265). The following applies: primary human lung fibroblasts. In short, it runs like this: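 Human lung fibroblast cultures were dosed for 24 h, and decorin was then measured by ELISA. Parallel cultures were stained with sulforhodamine B for total protein as a cytotoxicity check. Gain of signal was fitted relative to DMSO.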

Read-out in another test: KRT18 (gene 3875)
Briefly: BSK_BF4T_Keratin818: BioMAP Diversity Plus: BF4T Assay for Keratin 818 Biomarker Activity (AID 2284266). Particulars: primary human bronchial epithelial cells with fibroblasts. In short, it runs like this: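 Co-culture of human bronchial epithelial cells and dermal fibroblasts, chemical exposure 24 h. Keratin 8/18 measured by ELISA; positive-direction fit vs DMSO. SRB total protein run in parallel cultures for cytotoxicity.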

Test [15] can be described thus: BSK_MyoF_SRB: Viability Assessment in the BioMAP Diversity Plus: MyoF Assay (AID 2284267).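 Further: total protein by SRB absorbance in parallel cultures as cytotoxicity measure.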 The following applies: primary human lung fibroblasts. In short, it runs like this:
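Read-out is SRB absorbance at 560 nm, reflecting total protein in parallel lung fibroblast cultures harvested 24 h after compound addition. Cells were TCA-fixed (10%) and stained with 0.1% SRB; activity is referenced to DMSO.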

Read-out in test [16]: Matrix Metallopeptidase 1 (MMP1), MMP1 (gene 4312)
Briefly: BSK_MyoF_MMP1: BioMAP Diversity Plus: MyoF Assay for Matrix Metallopeptidase 1 (MMP1) Biomarker Activity (AID 2284268). Particulars: primary human lung fibroblasts. The procedure, abridged: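 Human lung fibroblast primary cells; MMP1 measured by ELISA 24 h after dosing, fitted in the positive direction relative to DMSO. Parallel SRB staining (0.1%, after 10% TCA fixation, 560 nm) assesses overt cytotoxicity.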

`O=C(O)C(F)(F)OC(F)(F)C(F)(F)OC(F)(F)F`: the result in test [1], in test [2], in test [3], in [4], in test [5] and in [6] was inactive. For the same compound, the outcome in test [7] is “inactive”; in test [8], “inactive”; in test [9], “inactive”; in test [10], “inactive”; in test [11], “inactive”; in the test with CD69, CD69 (gene 969), “inactive”. Further, the outcome in test [12] is “inactive”; in test [13], “inactive”; in [14], “inactive”; with CD90, THY1 (gene 7070), “inactive”; in the test with Decorin, DCN (gene 1634), “inactive”; with KRT18 (gene 3875), “inactive”. In addition, the result in [15] and in test [16] was inactive.
As to `CCOP(=S)(OCC)SCSc1ccc(Cl)cc1`, the outcome in test [1] is “inactive”; in test [2], “inactive”; in [14] it was “inactive”; in the test with Decorin, DCN (gene 1634), “inactive”; in [15], “inactive”. Further, the AC50 (usually the concentration at which the activity in the assay is half-maximal) is 40.8 nM (active) in test [3], 3.97 µM (active) in test [11] and 30.1 µM (active) in [16].
Turning to `Nc1ccc([N+](=O)[O-])cc1Cl`, the outcome in [1] was “inactive”; in test [2], “inactive”; in test [3] it was “inactive”; in test [11] it was “inactive”; in test [14], “inactive”; in the test with Decorin, DCN (gene 1634) it was “inactive”. Moreover, the outcome in test [15] and in test [16] was inactive.
On to `FC(F)(F)C(F)(C(F)(F)F)C(F)(F)C(F)(F)CC1CO1` (stereo unspecified), for which the outcome in test [1], in [2], in test [3], in [4], in test [5] and in [6] was inactive. For the same compound, the outcome was “inactive” in [7]; “inactive” in test [8]; “inactive” in test [9]; “inactive” in test [10]; “inactive” in [11]; “inactive” in the test with CD69, CD69 (gene 969). In addition, the outcome in test [12] was “inactive”; in [13] it was “inactive”; in [14], “inactive”; in the test with CD90, THY1 (gene 7070), “inactive”; with Decorin, DCN (gene 1634) it was “inactive”; in the test with KRT18 (gene 3875), “inactive”. In addition, the result in test [15] and in test [16] was inactive.

Values taken from PubChem BioAssay (EPA / NIEHS).
